From PubChem BioAssay (NCI)
This is part of a sample that, as a whole, favours compounds with a hit. Of some 83,000 tested, about 20% had one in any assay.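 96-well plates, one dose, 48 hours. Percent growth reported; active if below 10.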 The source made the active and inactive calls.

What was measured:
Assay in all cases: NCI-60 one-dose screen, 48 h (100 = growth as untreated, 0 = no growth, -100 = all killed)
Conditions in all cases: 10 µM unless noted
[1] = tested on: DU-145 prostate
[2] = tested on: K-562 leukemia
[3] = tested on: MALME-3M melanoma
[4] = tested on: MDA-MB-231 breast
[5] = tested on: SF-268 CNS
[6] = tested on: SF-295 CNS
[7] = tested on: SF-539 CNS
[8] = tested on: UACC-257 melanoma
[9] = tested on: M14 melanoma
[10] = tested on: HCT-15 colon
[11] = tested on: HT29 colon
[12] = tested on: SNB-75 CNS
[13] = tested on: SNB-19 CNS
[14] = tested on: U251 CNS
[15] = tested on: PC-3 prostate
[16] = tested on: SK-MEL-5 melanoma
[17] = tested on: UACC-62 melanoma
[18] = tested on: LOX IMVI melanoma
[19] = tested on: SK-MEL-28 melanoma
[20] = tested on: RXF 393 renal

Measured: growth

O=Cc1cn(Cc2ccc(Cl)cc2)c2ccccc12
active: [17] -0.449%
inactive: [1] 95.5% | [2] 40.5% | [3] 96.5% | [4] 96.1% | [5] 89.6% | [6] 46% | [7] 87.4% | [8] 21.8% | [9] 83.8% | [10] 89.7% | [11] 106% | [12] 86.7% | [13] 89.7% | [14] 75.5% | [15] 82.3% | [16] 94.4% | [18] 88.2% | [19] 96.4%

O=[N+]([O-])c1ccc(OP(=O)(CCl)N(CCCl)CCCl)cc1 (centres undefined)
inactive: [1] 110% | [2] 97.1% | [3] 109% | [4] 124% | [20] 101% | [5] 104% | [7] 105% | [8] 99.9% | [9] 98.6% | [10] 90.3% | [11] 86.8% | [12] 77.7% | [13] 111% | [14] 96.1% | [16] 107% | [17] 104% | [18] 98.4%

CN1C(=O)C23CC4(C56CC78SSC(CO)(C(=O)N7C5Nc5ccccc56)N(C)C8=O)c5ccccc5NC4N2C(=O)C1(CO)SS3 (centres undefined)
active: [1] -100% | [2] -30.3% | [3] -76.7% | [4] -94.1% | [5] -97.8% | [6] -93.8% | [7] -86.4% | [8] -94.9% | [9] -83.3% | [10] -82.3% | [11] -77.3% | [12] -100% | [13] -98.3% | [14] -100% | [15] -99.5% | [16] -95% | [17] -95.6% | [18] -93.6% | [19] -90.6%

CCC1(C(C)C)C(=O)NC(=S)NC1=O
inactive: [1] 115% | [2] 107% | [3] 111% | [4] 114% | [20] 94.8% | [5] 96.1% | [7] 94.3% | [8] 92.2% | [9] 106% | [10] 97.6% | [11] 112% | [12] 95.5% | [13] 108% | [14] 95.9% | [15] 95.6% | [16] 98.8% | [17] 103% | [18] 102% | [19] 109%

O=P1(NCCCl)OCCCN1CCCl (centres undefined)
inactive: [1] 110% | [2] 95.8% | [3] 120% | [4] 120% | [5] 109% | [6] 99.2% | [7] 98.3% | [8] 116% | [9] 106% | [10] 98.9% | [11] 103% | [12] 115% | [13] 111% | [14] 117% | [15] 93.7% | [16] 112% | [17] 107% | [18] 99.8% | [19] 116%

O=C(O)C(O)C(O)C1[O][Sb]([c]2ccc([N+](=O)[O-])cc2)[O]C1CO (centres undefined)
inactive: [1] 116% | [2] 99.6% | [3] 116% | [4] 99.3% | [5] 106% | [6] 101% | [7] 102% | [8] 95.7% | [9] 106% | [10] 95.8% | [11] 101% | [12] 99.1% | [13] 94.9% | [14] 101% | [15] 100% | [16] 103% | [17] 91.9% | [18] 101% | [19] 106%

COC[C@@H]1C[C@@]2(C)[C@@H](CC[C@@H]3[C@@H]2CC[C@@]2(C)[C@H]3CC[C@]2(C)O)CC1=O
inactive: [1] 102% | [2] 85.8% | [3] 96.4% | [4] 116% | [20] 105% | [5] 102% | [7] 90.7% | [8] 83.2% | [9] 94.5% | [10] 94.8% | [11] 83.4% | [12] 90.4% | [13] 113% | [14] 93.7% | [15] 96.8% | [16] 106% | [17] 100% | [18] 95.2% | [19] 96.4%

CC1CCCC(C[N+](C)(C)C)C1=O (centres undefined)
inactive: [1] 115% | [2] 88.3% | [3] 76.5% | [4] 104% | [20] 112% | [5] 112% | [7] 94.2% | [8] 112% | [9] 101% | [10] 108% | [11] 105% | [12] 95.2% | [13] 96.6% | [14] 105% | [15] 93.6% | [16] 99.5% | [17] 90% | [18] 50.2% | [19] 108%

CN(C)C(=O)Oc1ccccc1
inactive: [1] 108% | [2] 111% | [3] 109% | [4] 115% | [20] 122% | [6] 103% | [7] 93.7% | [8] 98.9% | [9] 103% | [10] 98.1% | [11] 118% | [12] 89.1% | [13] 115% | [14] 103% | [15] 94.8% | [16] 113% | [17] 109% | [18] 92.4% | [19] 111%
